Screens (PubChem BioAssay)
Pf growth 48h: inhibits P. falciparum growth in the first generation, 48 h. P. falciparum luciferase growth in erythrocytes, 48 h. Potency, µM (doses to about 28.7 µM), for inactives: at the highest dose activity change, negative = inhibition, usual class: inhibitors. actives 5.9% (n = 310,000); note: potency is the fitted concentration of half-maximal effect; % is set by controls: 0 for no effect and ±100 for the full control effect
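Parasite viability was followed by luminescence of a genomically integrated firefly luciferase. Cultures held 0.1% parasitemia at 2% hematocrit (final), incubated under 5% CO2 at 37 C.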
LASV entry inh: inhibitors of Lassa virus binding or cell entry | Lassa virus pseudotype entry inhibition, cell reporter | Potency, µM (series often up to 37.9 µM), without a hit: at the top dose activity change, negative = inhibition, usual class: inhibitors | actives 1.2% (n = 300,000) | AID 540256; calls by dose curve; tested in HEK293 cells; note: potency is the fitted concentration of half-maximal effect; % is set by controls: 0 for no effect and ±100 for the full control effect; nearly all actives have a fitted effect of over 50% in size
CHX counter: counter-screen for Shiga toxin inhibitors: cycloheximide protein synthesis inhibition | AID 2314 | actives 12% (n = 300,000) | cell reporter, cycloheximide protein synthesis inhibition counterscreen | max response, %; in the data active = max response mostly above about 13%, no sharp cut-off; inactive = mostly below about 14%; note: read at 38.3 µM for the half of the compounds with a filed dose; 0% is about no effect
Shiga toxin inh: Shiga toxin inhibition | actives 9.2% (n = 290,000) | Vero cells, Shiga toxin protein synthesis inhibition reporter | inhibition, % at 38.7 µM; in the data active = inhibition mostly above about 28%, no sharp cut-off; inactive = mostly below about 43%; note: 0% is about no effect
Pf growth 96h: P. falciparum growth inhibition at 96 hour, primary screen for plastid delayed-death inhibitors; P. falciparum luciferase reporter growth, 96 h; Potency, µM (series often up to 28.7 µM), without a hit: at the top dose activity change, negative = inhibition, actives largely listed as inhibitors; actives 6.9% (n = 320,000); AID 504834; note: potency is the fitted concentration of half-maximal effect; % is set by controls: 0 for no effect and ±100 for the full control effect
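Cell-based qHTS: luciferase-tagged P. falciparum in erythrocytes (2% hematocrit, 0.05% parasitemia final) incubated with compounds for 96 hours, 37 C, 5% CO2; luciferase detection reagent then added and luminescence measured.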
MARV entry inh: inhibitors of Marburg virus binding or cell entry. Marburg virus pseudotyped entry inhibition, cell reporter. Potency, µM (highest dose often 37.8 µM), for inactives: at the top dose activity change, negative = inhibition, usual class: inhibitors. actives 1.8% (n = 300,000); calls by dose curve; tested in HEK293 cells; note: potency is the fitted concentration of half-maximal effect; % is set by controls: 0 for no effect and ±100 for the full control effect
Active calls of the source: *; ? = inconclusive; nt = no result shown; + = active, no number; [ ] = another dose, or the depositor's remark. Hits are enriched below; roughly 19% of the tested compounds scored in any of these assays. Unless noted, calls come from the whole dose curve; as a rule, active = well fitted inhibition curve with a large enough effect; inconclusive = small, poorly fitted or top-dose-only effect, or another doubt; inactive = no such curve, though single readings can be large or run the other way.

SMILES	Pf growth 48h	LASV entry inh	CHX counter	Shiga toxin inh	Pf growth 96h	MARV entry inh
CC1CCC2(CC1)NC(=O)N(CC(=O)Nc1nc(-c3ccc(F)cc3)cs1)C2=O (centres undefined)	8%	-5%	14	70	nt	13%
COc1cc(OC)c(C(=O)NCC2CCCO2)cc1OC (centres undefined)	-11%	-12%	0	1	-22%	0%
O=C(Nc1ccc2c(c1)OCO2)C(=O)c1c[nH]c2ccccc12	161%	nt	28*	72*	-2%	nt
COc1ccc(NC(=O)Cc2ccc(Cl)cc2Cl)cn1	-6%	-10%[46.1 µM]	-1	-12	1%	7%[46.1 µM]
CCC(C(=O)Nc1cccc(C(=O)O)c1)c1ccccc1 (centres undefined)	16%	6%	3	-8	?	18%
O=C(NC1CCCCC1)C(c1ccccn1)N(C(=O)Cc1cccs1)c1ccc(Cl)cc1 (centres undefined)	-23%	-27%	-2	9	-11%	10µM*
Cc1ccc(-c2csc(N3CCC(C(N)=O)(N4CCCCC4)CC3)n2)cc1	nt	nt	-7	-11	4%	nt
CCN(CCNC(=O)C1CCCN(c2ncnc3c2nc2n3CCCCC2)C1)Cc1ccccc1 (centres undefined)	?	nt	-2	1	10µM*	nt
CNC(=O)c1cc2ccc(OC)cc2oc1=O	34%	6%	12*	15	nt	28%[46.1 µM]
COC(=O)c1sc(-c2ccccc2)cc1NC(=O)C1CC1	?	21%	7	18	28%	?
O=C(CSc1n[nH]c(-c2ccccc2Cl)n1)N1CCN(c2ccccc2)CC1	nt	-4%[46.1 µM]	nt	nt	nt	nt
CCOc1ccc(CNC(=O)c2ccc3nc(Cc4ccc(OC)cc4)oc3c2)cc1OC	nt	-24%[46.1 µM]	nt	nt	nt	nt
CCOC(=O)c1cccc(NC(=O)CSc2nnc(COc3ccccc3C)o2)c1	0%	-22%	4	-9	7.4µM*	-2%
CCCCN(C)CCNC(=O)C1CCCN(S(=O)(=O)c2ccc3c(c2)oc(=O)n3C)C1 (centres undefined)	nt	9%[46.1 µM]	nt	nt	nt	3%[46.1 µM]
CCNC(=S)N1CCC(C(O)(c2ccccc2)c2ccccc2)CC1	-11%	-18%[46.1 µM]	-3	-13	?	-22%[46.1 µM]
C/C(=N\Nc1ccc(Cl)c(Cl)c1)c1ccc(-n2ccnc2)cc1	12µM*	?	10	21	4.7µM*	?
O=C(Nc1ccccc1)Nc1ccc2ncoc2c1	55%	?	42*	64*	58%	6%[46.1 µM]
COC(=O)c1cc(NC(=O)CN(C)C2CCS(=O)(=O)C2)cc(C(=O)OC)c1 (centres undefined)	nt	17%	nt	nt	nt	1%
COc1ccc(CN2CC(C(=O)NCc3ccc4c(c3)OCO4)CC2=O)cc1 (centres undefined)	nt	0%	-3	-16	?	-15%
COc1ccc2c(c1OC)C(=O)N(c1ccc(O)cc1)C2=O	51%	4%	-2	4	19%	-7%[46.1 µM]
COc1ccc(OC)c(CNC(=O)CN2CC(C)Sc3ccccc32)c1 (centres undefined)	nt	-13%[46.1 µM]	nt	nt	nt	nt
Cc1cccc(OCCn2c(-c3ccco3)nc3ccccc32)c1	?	2%	26*	23	?	-3%
O=C(C[n+]1cc(-c2ccc(Cl)c(Cl)c2)n2c1CCC2)N1c2ccccc2Sc2ccccc21	2.6µM*	16%	8	-2	?	?
CCc1ccc(-c2cc(C(=O)N3N=C(C(F)F)CC3(O)C(F)F)c3ccccc3n2)cc1 (centres undefined)	?	-7%	28*	89*	?	?
COc1ccc(C)cc1NC(=O)N1CCCc2ccccc21	-14%	?	23*	75*	31%	?
SMILES	Pf growth 48h	LASV entry inh	CHX counter	Shiga toxin inh	Pf growth 96h	MARV entry inh
C(=N\Nc1nc(Nc2ccccc2)nc(Nc2ccccc2)n1)/c1cccnc1	3.3µM*	nt	5	36	-2%	nt
O=C(NCc1ccccc1Cl)C1CCC(CNS(=O)(=O)c2ccc(Br)s2)CC1 (centres undefined)	nt	-24%[46.1 µM]	nt	nt	nt	?
CCC(Oc1ccccc1)C(=O)Nc1ncc([N+](=O)[O-])s1 (centres undefined)	31%	nt	2	12	?	nt
Cc1ccc(C(C)C)c(OCc2ccc(C(=O)N/N=C/c3cccc(O)c3O)cc2)c1	1.7µM*	12µM*	29*	+	2.6µM*	7.3µM*
CCN(C(=O)c1cccn(Cc2cccc(Cl)c2)c1=O)c1ccccc1	nt	11%[46.1 µM]	nt	nt	nt	nt
FC(F)(F)c1ccccc1CN1CCC(Cc2ccccc2)CC1	5%	-5%[46.1 µM]	1	-2	?	-4%[46.1 µM]
COc1ccc([C@@H]2[C@@H]3C(=O)N(C(C)(C)C)C(=O)[C@@H]3[C@]3(Cc4ccccc4)C(=O)N(c4ccc(Br)cc4)C(=O)N23)cc1	4.1µM*	nt	12*	9	5.2µM*	nt
O=C(Nc1ccc(NC(=O)c2ccco2)cc1)c1ccco1	11%	0%[46.1 µM]	-6	-14	?	11%[46.1 µM]
O=C(NNC(=O)c1ccccc1OCc1ccc(F)cc1)c1ccccc1O	?	?	15*	27	8.3µM*	?
O=C(Cn1nc(CNc2ccc(Br)cc2)[n+]2c1CCCCC2)c1ccc([N+](=O)[O-])cc1	2.1µM*	-2%	7	1	?	-18%
COc1ccc(C(=O)NC(C)c2csc(C)n2)cc1OC1CCN(C(C)=O)CC1 (centres undefined)	7%	nt	-3	-2	-6%	nt
CN1CC(=O)N(CC(=O)Nc2ccc(OCc3ccccc3)cc2)C1=O	nt	23%	nt	nt	nt	4%
CCCCOc1ccc(C(=O)N/C(=C\c2ccc(OC)cc2)C(=O)OCc2ccco2)cc1	?	?	-2	8	44%	-11%
Cc1cc(-c2n[nH]c(=S)n2/N=C/C(Cl)=C/c2ccccc2)n[nH]1	-16%	6%	39*	38*	?	?
CCOC(=O)c1sc(N(Cc2ccccc2)C(=O)COC(=O)c2ccccc2O)nc1C	39%	-24%	19*	32*	32%	?
O=C(O)CSc1nc(-c2cccs2)cc(C(F)(F)F)n1	5%	9%	10	12	-15%	?
CC(C)(C)n1cccc1/C=C1\C(=O)NC(=O)N(c2ccccc2)C1=O	-7%	4%	10	16	10µM*	0%
CCCSCCCNC(=O)Cn1cc2c(n1)CCC(C)C2 (centres undefined)	-3%	nt	-3	-2	?	nt
CC(/C=N/NC(=O)c1cccs1)=C\c1ccco1	78%	?	58*	128*	?	10%[46.1 µM]
COC(=O)c1ccc(NC(=O)C(=O)N2CCN(C(=S)Nc3cccc(C)c3C)CC2)cc1	3%	2%	-1	-6	0.47µM*	?
Cc1ccc(NC(=O)c2ccncc2)cc1S(=O)(=O)N(C)C	18%	-24%	0	7	12%	-16%
Cc1cccc(C(=O)O/N=C(\N)c2cccc([N+](=O)[O-])c2)c1	38%	8%	53*	99*	-1%	?
O=C(CN1CCCC1)OCCCc1ccccc1	-1%	8%	-5	-8	1%	3%
Cc1ccc(C(C)C)c(OCc2ccc(C(=O)N/N=C/c3ccc(O)c(O)c3)cc2)c1	?	?	14*	59*	?	?
Cn1c(=O)c2c(nc(NCc3ccc4c(c3)OCO4)n2Cc2ccc(F)cc2)n(C)c1=O	12µM*	-13%	-2	-11	13µM*	?
CCc1ccc(OCC(=O)NNC(=O)C2CCN(c3ncnc4sc(C)c(C)c34)CC2)cc1	?	11%	nt	nt	?	-10%
